# According to PubChem BioAssay:
# The source made the active and inactive calls.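 The calls were made as follows, unless noted: active = inhibition at or above 50% at 10 µM; inactive = inhibition below 50%.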
# Key:
# [1] = inhibitors of TNFa-induced NFkB p65 translocation, primary screen, imaging, HUVEC, MLSMR starter and 10KST1 sets (AID 438;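 active = inhibition above 20% together with a positive visual image hit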;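 also: compound added about 3h40 before a 20 min TNFalpha stimulation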;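 as to inhibition: signal is the nuclear over cytoplasmic p65 intensity ratio per well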); conditions: HUVEC TNFa-induced p65 nuclear translocation; cell count: measured here: nuclei count (cytotoxicity indicator), at 2.08 µM; inhibition: at 2 µM, stronger effect = higher value, 0% TNFa-plus-vehicle, 100% no-TNFa wells
# [2] = inhibitors of mutant huntingtin aggregation, primary screen, imaging, exon1htt(103Q)mCFP cells, high-content imaging (AID 483;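 active = visual image review flags a hit and inhibition of aggregation exceeds 20%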;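 also: compound exposure lasted 3 days before fixation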;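 as to nuclei count: percent of the per-plate median nuclei count of sample wells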); conditions: exon1htt(103Q)mCFP cell line, aggregate imaging, at 2 µM; inhibition of aggregation: stronger effect = higher value; nuclei count: measured here: cell count, toxicity
# [3] = inhibitors of E-selectin induction by TNFa, primary screen, imaging, HUVEC, immunofluorescence, MLSMR starter and 10KST1 sets (AID 487;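 active = visually confirmed hit in the image check and inhibition above 20%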;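 as to inhibition: signal is fraction of cell area covered by stained E-selectin grains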;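 as to nuclei count: 100% = median nuclei count of all wells on the same plate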); conditions: HUVEC TNFalpha-induced E-selectin immunofluorescence imaging, at 2 µM; inhibition: stronger effect = higher value; nuclei count: measured here: cell number, toxicity
# [4] = biological target: Voltage-gated potassium channel subunit beta-2 (Rattus norvegicus) (UniProt P62483); test: KvBeta enzyme negative modulators, primary screen, biochemical, NADPH fluorescence (AID 622;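 active = fluorescence slope higher than the sample average by over 3 SD, cut at about -0.22 in these data, passing the limit was not always enough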;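 also: slope of raw intensity against log time taken from 70 to 1610 s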); conditions: recombinant KvBeta, 4-cyanobenzaldehyde reduction, at 10 µM, stronger effect = higher value
# [5] = biological target: Voltage-gated potassium channel subunit beta-2 (Rattus norvegicus) (UniProt P62483); test: KvBeta positive modulators, primary screen, biochemical, NADPH fluorescence (AID 623;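 active = NADPH fluorescence slope more negative than the mean of all samples by about 3 SD, 99.7% confidence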;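 also: fluorescence intensity change per second fitted from 20 to 320 s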); conditions: Recombinant KvBeta, NADPH fluorescence decrease slope, 10 min; at 10 µM; stronger effect = lower value
# [6] = biological target: Alpha-2C adrenergic receptor (Homo sapiens) (UniProt P18825); test: modulators of alpha2C/GIRK thallium flux, primary screen, cell-based, HEK293 alpha2C/GIRK1/2 (AID 624;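 active = fluorescence slope after compound addition differing from the mean of all screened samples at 99.7% confidence, in either direction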;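 also: slope of fluorescence ratio to pre-addition baseline per second over 15 to 24 s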); conditions: thallium flux BTC fluorescence, at 10 µM, actives lie on both sides
# [7] = inhibitors of Sendai virus-induced IRF3 signaling, primary screen, TLR/RLR signaling modifier project, cell-based, Sendai virus stimulus, luciferase, 10K MLSCN set (AID 602276); conditions: HEK293 RL24 IRF3 luciferase reporter, at 10 µM, stronger effect = higher value;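 also: firefly luciferase from ISG56 promoter only with Renilla not read in this screen; 0% = Sendai virus plus DMSO and 100% = medium plus DMSO without virus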
# [8] = inhibitors of poly I:C-induced TLR3 signaling, primary screen, cell-based, poly I:C stimulus, luciferase, 10K MLSCN set (AID 602277;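 active = inhibition of the reporter signal at or above 50%; inactive = inhibition below 50%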); conditions: HEK293-TLR3 RL24 IRF3 luciferase reporter, at 10 µM, stronger effect = higher value
# Sequence of Alpha-2C adrenergic receptor (Homo sapiens) (P18825 whole entry, looked up): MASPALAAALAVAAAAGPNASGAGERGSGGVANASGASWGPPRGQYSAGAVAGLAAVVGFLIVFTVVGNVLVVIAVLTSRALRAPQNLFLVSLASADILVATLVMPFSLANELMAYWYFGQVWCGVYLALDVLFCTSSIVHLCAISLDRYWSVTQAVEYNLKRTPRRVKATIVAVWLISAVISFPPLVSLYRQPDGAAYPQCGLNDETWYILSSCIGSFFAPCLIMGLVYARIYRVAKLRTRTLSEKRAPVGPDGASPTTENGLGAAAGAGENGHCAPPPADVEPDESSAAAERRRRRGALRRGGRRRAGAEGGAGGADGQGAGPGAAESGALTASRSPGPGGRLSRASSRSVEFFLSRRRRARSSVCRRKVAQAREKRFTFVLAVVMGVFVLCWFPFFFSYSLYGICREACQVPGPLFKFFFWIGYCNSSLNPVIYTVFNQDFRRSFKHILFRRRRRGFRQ
# Sequence of Voltage-gated potassium channel subunit beta-2 (Rattus norvegicus) (P62483 whole entry, looked up): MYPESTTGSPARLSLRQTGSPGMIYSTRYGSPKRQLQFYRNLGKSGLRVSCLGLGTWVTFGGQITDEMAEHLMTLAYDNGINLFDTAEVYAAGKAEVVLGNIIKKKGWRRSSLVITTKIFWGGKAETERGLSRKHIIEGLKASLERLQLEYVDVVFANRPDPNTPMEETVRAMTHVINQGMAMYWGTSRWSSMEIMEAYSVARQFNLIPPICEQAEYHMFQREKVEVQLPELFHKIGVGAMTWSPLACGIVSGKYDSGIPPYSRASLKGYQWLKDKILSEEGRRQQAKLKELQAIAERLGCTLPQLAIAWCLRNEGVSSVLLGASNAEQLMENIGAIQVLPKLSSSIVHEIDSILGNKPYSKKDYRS
SMILES,cell count [1],inhibition [1],inhibition of aggregation [2],nuclei count [2] [%],inhibition [3],nuclei count [3] [%],fluorescence slope [4],NADPH fluorescence slope [5],slope [6],inhibition [7],inhibition [8]
O=C1CCCC2=C1C(c1cccs1)n1nc(SCc3ccccc3F)nc1N2 (stereo not drawn),694,8.6% (inactive),16.5% (inactive),109,-30.7% (inactive),79.7,-0.505 (inactive),3.2e-05 (inactive),0.00593 (inactive),-24.2% (inactive),-0.597% (inactive)
COc1cccc(/C=N/n2cnnc2)c1OCc1ccccc1,473,-2.6% (inactive),-7% (inactive),104,2.5% (inactive),109,-0.448 (inactive),1.1e-05 (inactive),0.00389 (inactive),20.5% (inactive),12.5% (inactive)
FC(F)Oc1ccc(-c2csc(Cc3nnc4n3CCCCC4)n2)cc1,578,-3.5% (inactive),-9% (inactive),113,84.7% (active),83.2,-0.535 (inactive),7.5e-06 (inactive),0.00442 (inactive),-0.365% (inactive),-11.8% (inactive)
CCSc1nnc(NC(=O)CCNS(=O)(=O)c2cc(Br)cnc2N)s1,243,-1.3% (inactive),3.8% (inactive),93.5,32.4% (inactive),80.5,-0.444 (inactive),1.8e-05 (inactive),0.0065 (inactive),2.91% (inactive),8.81% (inactive)
O=C(NC1CCCC1)C(c1cccs1)N(C(=O)c1ccno1)c1ccccc1 (stereo not drawn),648,-3.2% (inactive),-3.9% (inactive),101,38.6% (inactive),94.7,-0.607 (inactive),-4.3e-05 (inactive),0.00635 (inactive),3.89% (inactive),21.8% (inactive)
COc1ccc(S(=O)(=O)N2CCN(Cc3ccc(Cl)cc3)CC2)cc1,554,-5.4% (inactive),24.4% (inactive),61.1,-97.9% (inactive),148,-0.458 (inactive),-9.2e-06 (inactive),0.00502 (inactive),0.485% (inactive),-1.64% (inactive)
O=S(=O)(Cc1ccccc1)N1CCCCCC1,451,5.2% (inactive),-1% (inactive),91,-42.3% (inactive),103,-0.497 (inactive),-5.8e-05 (inactive),0.00613 (inactive),-4.29% (inactive),4.76% (inactive)
CCOC(=O)c1ccc(NCc2nc3ccccc3[nH]2)cc1,670,-7.9% (inactive),-14.3% (inactive),102,-46% (inactive),126,-0.558 (inactive),2.8e-05 (inactive),0.00739 (inactive),-76.1% (inactive),-152% (inactive)
